Screening results: PubChem, National Center for Advancing Translational Sciences (NCATS)
NPR1 antag – Natriuretic polypeptide receptor (hNpr1) antagonism - Primary qHTS; Atrial natriuretic peptide receptor 1 (Homo sapiens), P16066; actives 1.6% (n = 76,000); HEK293 hNpr1 GloSensor cGMP, ANP-stimulated luminescence; AID 1347048, 2019; Potency, µM (highest dose often 46.3 µM), inactives show top-dose activity change, negative = inhibition, usual class: inhibitors; calls by dose curve; note: % is set by controls: 0 for no effect and ±100 for the full control effect; nearly all actives have a fitted effect of over 60% in size
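HEK293 cells stably expressing human Npr1 and cGMP GloSensor pGS-40F, loaded 2 h with 2% GloSensor reagent, given compound 30 min at room temperature. Luminescence read before and 20 min after 0.1 nM hNppA.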
NIH3T3 tox – Cytotoxic Profiling in NIH 3T3 Cell Line of Diverse Libraries Using Quantitative High-Throughput Screening | NIH 3T3 viability, CellTiter-Glo ATP luminescence, 48-72 h | Potency, µM (titrated, usually from 96.7 µM), for inactives: at the highest dose activity change, negative = cytotoxicity, hits mostly inhibitors | actives 4.3% (n = 94,000); note: % is set by controls: 0 for no effect and ±100 for the full control effect; nearly all actives have a fitted effect of over 55% in size
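Luminescent ATP readout (CellTiter-Glo, 10 min RT) after 48 or 72 hr compound exposure of NIH 3T3 cells seeded at 400 cells/well in 1536-well format; quantitative HTS.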
FLuc inh – Firefly luciferase inhibition profiling of diverse chemical library using quantitative high-throughput screening | actives 2.5% (n = 76,000) | purified P. pyralis luciferase, luminescence, biochemical | Potency, µM (series often up to 115 µM), most hits filed as inhibitors | Luciferin 4-monooxygenase (Photinus pyralis), P08659; note: % is set by controls: 0 for no effect and ±100 for the full control effect; nearly all actives have a fitted effect of over 65% in size
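Inhibitors were tested against purified firefly luciferase in a biochemical, low-substrate format (both substrates at 10uM) and luminescence measured with a CCD imager.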
HEK cytotox – Cytotoxic Profiling in HEK 293 Cell Line of Diverse Libraries Using Quantitative High-Throughput Screening; HEK 293 viability, ATP luminescence (CellTiter-Glo), 48-72 h; Potency, µM (top dose mostly 115 µM), inactives show top-dose activity change, negative = cytotoxicity, hits mostly inhibitors; actives 6.6% (n = 94,000); note: % is set by controls: 0 for no effect and ±100 for the full control effect; nearly all actives have a fitted effect of over 60% in size
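ATP-coupled CellTiter-Glo luminescence served as viability read-out, recorded 10 min after reagent addition at room temperature. HEK 293 cells, 250 cells/well, had been incubated with pintool-transferred compound for 48 or 72 hr at 37 degree Celsius.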
NPR1 antag cnf – Natriuretic polypeptide receptor (hNpr1) antagonism - Confirmation; shares compounds with NPR1 antag; HEK293 hNpr1 cGMP GloSensor luminescence, ANP-stimulated; Potency, µM (doses to about 57.6 µM), for inactives: at the top dose activity change, negative = inhibition, hits mostly inhibitors; actives 76% (n = 1,400); AID 1347044, 2019; calls by dose curve; note: nearly all actives have a fitted effect of over 70% in size
Npr2 selectivity – Natriuretic polypeptide receptor (hNpr2) antagonism - Subtype selectivity assay; shares compounds with NPR1 antag; HEK293 hNpr2 GloSensor cGMP luminescence, CNP-stimulated; actives 67% (n = 1,400); Potency, µM (top dose mostly 57.6 µM), inactives show at the highest dose activity change, negative = inhibition, hits mostly inhibitors; calls by dose curve; note: nearly all actives have a fitted effect of over 70% in size
FLuc counter – Natriuretic polypeptide receptor (hNpr1) antagonism - Confirmation firefly luciferase (FLuc) inhibition counterscreen; Potency, µM (top dose mostly 57.6 µM), for the others: at the top dose activity change, negative = inhibition, usual class: inhibitors; AID 1347047, 2019; purified FLuc enzyme, luminescence, Km substrate; actives 0.7% (n = 1,400); shares compounds with NPR1 antag; note: 0% is about no effect
GloSensor ctrl – Natriuretic polypeptide receptor (hNpr1) antagonism - Counterscreen GloSensor control cell line; shares compounds with NPR1 antag; HEK293 GloSensor cGMP, SNP-stimulated, luminescence; Potency, µM (highest dose often 57.6 µM), for inactives: at the highest dose activity change, negative = inhibition, most hits filed as inhibitors; actives 69% (n = 1,400); calls by dose curve; note: % is set by controls: 0 for no effect and ±100 for the full control effect; nearly all actives have a fitted effect of over 70% in size
An asterisk follows results filed as active; i = inactive; ? = inconclusive; . = no result given; [ ] = remark or other dose. Rows were chosen to be rich in hits. Some 11% of all compounds tested hit in one or more screens of this group. Unless noted, calls come from the whole dose curve; as a rule, active = well fitted curve in the direction sought with a large enough effect; inconclusive = small, poorly fitted or top-dose-only effect, or another doubt; inactive = no such curve, though single readings can be large; an effect the other way counts as inactive or inconclusive. Potency is the fitted concentration of half-maximal effect.

SMILES	NPR1 antag	NIH3T3 tox	FLuc inh	HEK cytotox	NPR1 antag cnf	Npr2 selectivity	FLuc counter	GloSensor ctrl
Cc1cc(CNc2ccc(-c3nc(CCCc4ccccc4)no3)cn2)no1	?	-30%	?	?	.	.	.	.
Cc1ccccc1S(=O)(=O)N1CCCC(CCC(=O)Nc2cccc(Cl)c2)C1 (stereo not drawn)	11µM*	?	i	22µM*	24µM*	27µM*	2%	27µM*
COc1cc(OC)cc(C(=O)Nc2ccc3c(c2)CN(Cc2ccc(F)cc2)C(=O)C(C)O3)c1 (stereo not drawn)	-20%	?	i	?	.	.	.	.
COC(=O)c1ccc(COC(=O)C2=CN(C)S(=O)(=O)N=C2C)o1	?	-30%	i	-30%	24µM*	?	3%	19µM*
O=C(c1ccc(F)c(Cl)c1)N1CCC(Cc2nc(-c3cnccn3)no2)CC1	?	32µM*	i	?	22µM*	?	0%	19µM*
Cc1cn2nc(C(=O)Nc3ccc(C(F)(F)F)cc3)cc2c(N2CCSCC2)n1	?	?	i	-26%	.	.	.	.
COCCNC(=O)CNC(=O)c1ccc(-c2cnc3ccccc3c2)cc1	.	-20%	.	-12%	.	.	.	.
O=C(CCc1ccccc1)N1CCC2(CC1)NC(=O)N(c1cccc(F)c1)N2	1%	?	i	?	.	.	.	.
COc1ccc(-c2nc3c(c(-c4ccccc4)n2)CN(C(=O)c2ccccc2)CC3)cc1	13%	?	i	?	.	.	.	.
O=C(CCC1CCN(C(=O)c2cc(C3CC3)[nH]n2)CC1)N1CCC(Cc2ccccc2)CC1	13µM*	?	i	?	24µM*	22µM*	-18%	19µM*
CN(C)c1ccc(CN[C@H]2CO[C@H]3[C@@H]2OC[C@H]3OC(=O)Nc2ccc(Oc3ccccc3)cc2)cc1	?	?	i	?	?	?	-13%	22µM*
COC1CCN(C(=O)C(C)(C)Oc2nn(CCOc3ccccc3)c3ccccc23)CC1	?	?	i	89µM*	?	25µM*	-4%[86.2 µM]	-1%[86.2 µM]
CC(=O)Nc1ccc(S(=O)(=O)N[C@H]2CO[C@H]3[C@@H]2OC[C@H]3OC(=O)Nc2ccc(Oc3ccccc3)cc2)cc1	11µM*	?	i	?	12µM*	17µM*	?	12µM*
O=C(Nc1ccc(Cl)cc1)c1nc2c(o1)CCN(Cc1ccc(F)cc1F)CC2	3.2µM*	?	i	?	7µM*	8.9µM*	2%[86.2 µM]	7.9µM*
Cc1nnc2ccc(N3CCC(NC(=O)c4ccncc4)C3)nn12 (stereo not drawn)	.	-18%[138 µM]	.	i	.	.	.	.
COc1ccc(Cn2c(=O)c(C(=O)N3CCOCC3)nc3cccnc32)cc1	.	-12%	.	-10%	.	.	.	.
CC(C(=O)NCc1ccccc1)N1C(=O)COc2ccc(C(=O)COc3ccc(F)cc3)cc21 (stereo not drawn)	2%	-29%	i	?	.	.	.	.
CN1C(=O)CC[C@]2(C(=O)NCc3cccc(F)c3)CCCC[C@@H]12	4%	i	i	-6%	.	.	.	.
Cc1nn2c(c1-c1ccccc1Oc1ccccc1)N(Cc1cccc(O)c1)CCC2	2.5µM*	14µM*	i	22µM*	11µM*	25µM*	0%[86.2 µM]	11µM*
COc1ccc(C(=O)N2CCCC3(C2)C(=NC2CCCCC2)NC(=O)N3c2cc(F)cc(F)c2)cc1 (stereo not drawn)	.	-8%	.	i	.	.	.	.
COc1ccc(CCNC(=O)C2(Cc3ccccc3)CCCCC(=O)N2)cc1OC (stereo not drawn)	.	-25%	.	-9%	.	.	.	.
CCCCOc1ccc(C(=O)N2CCC(Cc3nc(-c4ccccc4)no3)CC2)cc1	10µM*	?	i	?	17µM*	14µM*	4%	12µM*
CCOC(=O)CCNC(=O)N1CCC2(CC1)C(=O)N(C(C)C)C2c1ccccc1 (stereo not drawn)	.	-33%	.	-21%	.	.	.	.
CS(=O)(=O)N1CCc2ccc(C(=O)Nc3ccc(Oc4ccccc4)cc3)cc21	1.6µM*	-21%	i	?	2.7µM*	3.4µM*	-1%	2.4µM*
CC(=O)N1CCCC1c1nc(C2CN(Cc3ccc(F)c(Cl)c3)C2)no1 (stereo not drawn)	-1%	?	i	?	.	.	.	.
SMILES	NPR1 antag	NIH3T3 tox	FLuc inh	HEK cytotox	NPR1 antag cnf	Npr2 selectivity	FLuc counter	GloSensor ctrl
CC(C)(C)CC(=O)N[C@H]1C[C@@H](Cc2cc(COc3ccccc3)on2)C1(C)C	14µM*	?	i	?	13µM*	16µM*	2%[86.2 µM]	14µM*
COc1cccc(-c2noc(CC3CCN(C(=O)c4cc(Cl)ccc4F)CC3)n2)c1	8.9µM*	?	i	?	12µM*	19µM*	0%	14µM*
CN1C[C@@H](NC(=O)CC(C)(C)C)C[C@H]1c1nc(-c2ccc3c(c2)OCO3)no1	25µM*	?	i	?	?	?	-3%[86.2 µM]	40µM*
O=C(c1ccccc1)N1CCc2sc(C(=O)N3CCN(c4ccc(F)cc4)CC3)cc2C1	7.1µM*	?	i	?	9.7µM*	11µM*	1%	6.9µM*
O=C(CN1C(=O)NC(c2ccc(Cl)cc2)C2=C1COC2=O)Nc1cccc(C(F)(F)F)c1 (stereo not drawn)	?	?	i	?	?	?	-19%	?
Cn1ccc2c(C(=O)NCCC(N)=O)nc(-c3cccc(CO)c3)cc21	4%[70.6 µM]	?	i	i	.	.	.	.
